Tests used:
[1] = target: T1, Aspartate--tRNA(Asp/Asn) ligase (Mycobacterium tuberculosis (strain ATCC 25618 / H37Rv)) (UniProt P9WFW3); assay: Assay for Asp RNA synthetase-1 from Mycobacterium tuberculosis; type: functional; design: scale not given: direction of the effect not stated beside the values; conditions: 30 µM; note: in the data most compounds retested in dose-response had high values
T1 sequence (whole entry): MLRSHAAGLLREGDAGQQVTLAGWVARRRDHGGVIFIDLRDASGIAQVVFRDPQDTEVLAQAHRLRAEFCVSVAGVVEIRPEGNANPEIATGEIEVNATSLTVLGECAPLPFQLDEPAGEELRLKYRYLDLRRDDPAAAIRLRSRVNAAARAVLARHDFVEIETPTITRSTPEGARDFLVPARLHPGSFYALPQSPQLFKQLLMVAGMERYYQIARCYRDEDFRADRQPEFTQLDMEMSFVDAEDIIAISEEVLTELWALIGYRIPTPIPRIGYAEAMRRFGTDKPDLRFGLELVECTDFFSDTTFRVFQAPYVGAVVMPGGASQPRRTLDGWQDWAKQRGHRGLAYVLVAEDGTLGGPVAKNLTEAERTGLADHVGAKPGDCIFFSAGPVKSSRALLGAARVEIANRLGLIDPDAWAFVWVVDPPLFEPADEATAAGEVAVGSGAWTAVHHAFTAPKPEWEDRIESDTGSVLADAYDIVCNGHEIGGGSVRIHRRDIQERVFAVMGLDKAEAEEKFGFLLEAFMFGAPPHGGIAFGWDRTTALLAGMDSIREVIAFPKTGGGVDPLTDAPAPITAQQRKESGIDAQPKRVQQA

[2] = target: Shiga toxin 2 (Escherichia coli O157:H7) (UniProt P09385+P09386); assay: E. coli 0.157:H7 Shiga Toxin SOP - stx2 screening assay; type: functional; design: scale not given: direction of the effect not stated beside the values; conditions: 30 µM

Q: Which Percent Effect [1] does the source give for `Cc1nc(N2CCN(C)CC2)ncc1C(=O)N1CC(C)(C)C(C)(O)C1` (configuration not stated) here?
A: Its Percent Effect is 3.48%.

Q: And the Percent Effect [2]?
A: Its Percent Effect is -28.2%.

Q: With `CC1=Nc2c(c(=O)[nH]n2C(C)C)C(c2cccs2)S1` (configuration not stated) as the compound, how does the Percent Effect [1] read?
A: Its Percent Effect is 7.78%.

Q: And the Percent Effect [2]?
A: The Percent Effect was 5.29%.

Q: Which Percent Effect [1] does the source give for `Cc1ccc([C@@H]2CN(S(=O)(=O)c3cccs3)C[C@H]2N(C)C)cc1` here?
A: The Percent Effect was -0.804%.

Q: What about the Percent Effect [2] of the same compound?
A: The Percent Effect was 19.8%.

Q: Which Percent Effect [1] does the source give for `Cc1nc[nH]c1CN1CCN(C(=O)c2cccs2)[C@H]2CS(=O)(=O)C[C@H]21` here?
A: The Percent Effect was -4.62%.

Q: And the Percent Effect [2]?
A: The Percent Effect was 10%.

Q: For `COc1ccc(CN2CCc3ncnc(OC(C)C)c3CC2)cc1`, which Percent Effect [1] is on record?
A: Its Percent Effect is 8.01%.

Q: What about the Percent Effect [2] of the same compound?
A: The Percent Effect was -9.16%.

Q: For `COCCN(C)C(=O)c1ccc(OC)cc1O`, which Percent Effect [1] is on record?
A: Its Percent Effect is 0.638%.

Q: What about the Percent Effect [2] of the same compound?
A: Its Percent Effect is -28.1%.

Q: Which results are given for `Cn1ncc2c(=O)[nH]c(N3CCN(C(=O)c4ccsc4)CC3)nc21`?
A: Percent Effect [1]: 1.3%; Percent Effect [2]: 13.3%

Q: How did the Percent Effect [1] turn out when `CNc1cc(N2CCCC2CNCc2ccccn2)ncn1` (configuration not stated) was run?
A: Its Percent Effect is 1.56%.

Q: And the Percent Effect [2]?
A: Its Percent Effect is -35.2%.

Q: For `CC(C)c1cc(NC(=O)c2ccc(C(=O)NC(C)(C)C)cc2)[nH]n1`, which Percent Effect [1] is on record?
A: Its Percent Effect is -0.941%.

Q: What about the Percent Effect [2] of the same compound?
A: The Percent Effect was -39.3%.

Q: Which results are given for `COCC1CCCN(C(=O)c2cc(Cn3ccc4ccccc43)[nH]n2)C1` (configuration not stated)?
A: Percent Effect [1]: 9.18%; Percent Effect [2]: -24.9%

Q: How did the Percent Effect [1] turn out when `Cc1oncc1C(=O)N1CCC2(CC1)CC(c1ccccc1)C(=O)N2C` (configuration not stated) was run?
A: The Percent Effect was -1.78%.

Q: And the Percent Effect [2]?
A: Its Percent Effect is -15.3%.

Q: `Cc1ccccc1-c1cc(C(=O)N2CCn3c(C)nnc3C2)[nH]n1` was tested. Which Percent Effect [1] did it give?
A: The Percent Effect was -2.28%.

Q: And the Percent Effect [2]?
A: Its Percent Effect is -13.5%.

Q: Which Percent Effect [1] does the source give for `O=C(CCC1CCCC1)NCCn1nc(C2CCNC2)c2cccnc21` (configuration not stated) here?
A: The Percent Effect was -0.368%.

Q: What about the Percent Effect [2] of the same compound?
A: Its Percent Effect is -19.4%.

Q: With `Cc1ccc(CNCC2CCc3nnc(C(C)C)n3C2)s1` (configuration not stated) as the compound, how does the Percent Effect [1] read?
A: The Percent Effect was -3.31%.

Q: What about the Percent Effect [2] of the same compound?
A: The Percent Effect was -22.4%.

Q: `Cc1nccc([C@@H]2C[C@@H]3CCN(S(C)(=O)=O)C[C@H]3O2)n1` was tested. Which Percent Effect [1] did it give?
A: The Percent Effect was 2.92%.

Q: And the Percent Effect [2]?
A: The Percent Effect was 11.1%.

Q: What does the source list for `O=C(NCc1ccco1)[C@H]1C[C@@H]2CCN(c3ccncn3)C[C@@H]2O1`?
A: Percent Effect [1]: -4.16%; Percent Effect [2]: -6.97%

Q: Which Percent Effect [1] does the source give for `Cc1nc(NC2CCCC2)cc(C2CCN2C(=O)c2cccnc2)n1` (configuration not stated) here?
A: Its Percent Effect is 2.75%.

Q: And the Percent Effect [2]?
A: Its Percent Effect is 2.33%.

Q: `Cc1cc(C[S+]([O-])CC(=O)Nc2c(C)cccc2C)no1` (configuration not stated) was tested. Which Percent Effect [1] did it give?
A: The Percent Effect was -6.04%.

Q: What about the Percent Effect [2] of the same compound?
A: The Percent Effect was 17%.

Q: With `CC1CCCN(Cc2csc(-c3ncccn3)n2)CC1` (configuration not stated) as the compound, how does the Percent Effect [1] read?
A: The Percent Effect was -2.94%.

Q: And the Percent Effect [2]?
A: The Percent Effect was -26.7%.

Q: Which Percent Effect [1] does the source give for `Cc1nn(C)cc1CCC(=O)N1CCCC(n2cncn2)C1` (configuration not stated) here?
A: Its Percent Effect is -2.1%.

Q: What about the Percent Effect [2] of the same compound?
A: Its Percent Effect is 12.3%.

Q: Which results are given for `Cc1ccoc1C(=O)N1C[C@@H]2[C@@H](C1)OCC(=O)N2Cc1cccnc1`?
A: Percent Effect [1]: 2%; Percent Effect [2]: -12.8%

Source: ChEMBL document CHEMBL3988442, “University of Dundee, Small-Polar-MMV Screening Library” (2021)
